IL1B secr inh = blocks inflammasome-driven IL-1 beta release; activity change, % at 57.5 µM; THP-1 LPS/ATP IL-1B secretion, AlphaLISA, 16 h; stronger effect = lower value; AID 743279; 360,000 tested, 4.7% active; in the data active means activity change below about -50%; inconclusive means mostly about -30% to -49%
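THP-1 cells pretreated 1 hr with compounds (up to 57.5 uM final), then stimulated with LPS (250 ng/mL final) plus ATP (1.25 mM final); secreted IL-1B measured by AlphaLISA after 16 hr, decreased signal indicating inhibition.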
HT1080 IDH1KD tx = HT-1080 IDH1 knockdown cell toxicity (counter line). HT-1080 IDH1 knockdown viability, ATP luminescence, 48 h. Potency, µM (series often up to 46.1 µM), for the others: at the top dose activity, negative = toxicity, actives largely listed as cytotoxic. 360,000 tested, 2% active;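 further: potency means the concentration at half of the fitted maximal effect; 0% = DMSO wells and -100% = cell-free medium wells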
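Cytotoxicity counter-line: IDH1KD HT-1080, 48 h, CellTiter-Glo. Curves classed by r2, magnitude and activity.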
DT40 TDP1 no CPT = qHTS for Inhibitors of human tyrosyl-DNA phosphodiesterase 1 (TDP1): qHTS in cells in absence of CPT | 420,000 tested, 15% active | Potency, µM (series often up to 46.2 µM), inactives show top-dose activity change, negative = growth inhibition, hits mostly inhibitors | DT40 Tdp1-/- hTDP1 cells, no CPT, ATP luminescence, 48 h; further: potency means the concentration at half of the fitted maximal effect; nearly all actives have a fitted effect of over 55% in size
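Luminescent ATP content (CellTiter-Glo) served as the growth readout. Knockout chicken DT40 cells expressing human TDP1 were exposed to compounds without camptothecin for a minimum 48 hr at 37 °C.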
DT40 TDP1 CPT = growth inhibition of DT40 Tdp1-/-;hTDP1 cells with camptothecin (screen for TDP1 inhibitors); 420,000 tested, 12% active; chicken DT40 Tdp1-/-;hTDP1 cells + 20 nM CPT, ATP luminescence, 48 h; Potency, µM (series often up to 46.2 µM), for the others: at the top dose activity change, negative = growth inhibition, most hits filed as inhibitors; further: potency means the concentration at half of the fitted maximal effect; nearly all actives have a fitted effect of over 55% in size
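Cell growth measured by CellTiter-Glo luminescence after a minimum 48 h, 37 C compound exposure with 20 nM CPT in Tdp1-knockout DT40 cells stably expressing hTDP1, seeded 400/well; qHTS titration format.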
HT1080NT lethal = kills 2HG-producing HT-1080-NT fibrosarcoma cells; 360,000 tested, 1.6% active; HT-1080-NT fibrosarcoma viability, CellTiter-Glo ATP luminescence, 48 h; Potency, µM (highest dose often 46.1 µM), inactives show at the top dose activity, negative = less viability, hits mostly cytotoxic; AID 686970;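 further: NT is the 2HG producing partner of a matched IDH1 knockdown line; potency means the concentration at half of the fitted maximal effect; 0% = DMSO-treated cells and -100% = media-only wells without cells; nearly all actives have a fitted effect of over 55% in size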
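HT-1080-NT; 750 cells/well; 5% FBS RPMI; 48 h compound, 37 degrees C; CellTiter-Glo luminescence; curve fitting and curve-class assignment.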
Numbers without * were called inactive; ? = inconclusive; · = no result given; [ ] = dose if it differs, or a comment. A selection: hits, their analogues and other compounds. The true share with any hit is near 19%. Unless noted, the call rests on the fitted dose curve; in most records, active means well fitted curve in the direction sought with a large enough effect; inconclusive means small, poorly fitted or top-dose-only effect, or another doubt; inactive means no such curve, though single readings can be large; an effect the other way counts as inactive or inconclusive. Unless noted, on the % scale 0 is the no-effect control and ±100 the full control effect.

SMILES	IL1B secr inh	HT1080 IDH1KD tx	DT40 TDP1 no CPT	DT40 TDP1 CPT	HT1080NT lethal
CCn1c2ccccc2c2cc(NC(=O)c3cc(OC)c(OC)c(OC)c3)ccc21	14	1.5µM*	1.3µM*	1.3µM*	0.82µM*
CSc1cccc(NC(=O)CN(c2ccc(C)cc2C)S(C)(=O)=O)c1	-3	-25%	?	-10%	-4%
COc1cccc(-c2nnn(CC(=O)N(C3CCCCC3)C3CCS(=O)(=O)C3)n2)c1 (centres undefined)	15	4%	-24%	4%	16%
Cc1ccc(-c2noc(-c3ccccc3NC(=O)C3CC(=O)N(c4ccccc4C)C3)n2)cc1 (centres undefined)	·	·	23µM*	18µM*	·
COc1cc(/C=N/NC(=S)Nc2cccc(C(=O)O)c2)cc(OC)c1OC	19	7%	-5%	8%	7%
COC(=O)c1c(-c2ccc(Cl)cc2)noc1N1CCN(c2ccc(OC)cc2)CC1	·	·	26µM*	23µM*	·
O=C(NCC(c1cccs1)N1CCOCC1)c1ccccc1NS(=O)(=O)c1ccc(Br)cc1 (centres undefined)	-9	2%	15µM*	?	-9%
O=C(Cn1cnc2c(nnn2-c2ccc(F)cc2)c1=O)NCc1ccco1	18	6%	-3%	?	-28%
Cc1cc(C)nc(NS(=O)(=O)c2ccc(NC(=O)c3cc(=O)c4ccccc4o3)cc2)n1	31	0%	20%	2%	-5%
Cc1cccc(N2C(=O)C3C4C=CC(C5CC45)C3C2=O)n1 (centres undefined)	-3	13%	-1%	8%	18%
CCN(CC)C(=O)c1ccc2c(=O)n(Cc3ccc4c(c3)OCO4)c(=S)[nH]c2c1	-8	-2%	21µM*	15µM*	-1%
COC(=O)C1=CNC=C(C(=O)OC)C1c1cccc2ccccc12	5	-15%	?	0%	-21%
COc1ncccc1C(=O)N1CCOc2ccc(C(O)C(c3ccccc3)c3ccccc3)cc2C1 (centres undefined)	·	·	?	-5%[9.04 µM]	·
CC(=O)c1ccc(NC(=O)CSc2cn(CC(=O)N(C(C)C)C(C)C)c3ccccc23)cc1	·	·	15µM*	?	·
CC(C)(C)NC(=O)CCN(/N=C/c1ccccc1)C1=NS(=O)(=O)c2ccccc21	34	-3%	16µM*	?	5%
O=C1CC(N2CCN(c3ccccn3)CC2)C(=O)N1CC(c1ccccc1)c1ccccc1 (centres undefined)	17	-20%	?	23µM*	-21%
CCN1CCN(c2ccc(NC(=O)COc3ccc(Cl)cc3C)cc2)CC1	-11	12%	?	18µM*	-1%[9.24 µM]
COc1ccc(CNC(=O)Cn2nnc3ccccc3c2=O)cc1	0	-1%	2%	-10%	0%
CCOC(=O)C1CCCN(C(=O)c2ccc3nc(-c4cccc(OC)c4)oc3c2)C1 (centres undefined)	4	6.5µM*	2.9µM*	3.3µM*	?
NS(=O)(=O)c1ccc(NC(=O)/C=C/c2cn(-c3ccccc3)nc2-c2cccc(Cl)c2)cc1	14	?	29µM*	?	?
COc1c2ccoc2nc2c(OC)c(O[C@@H]3O[C@H](C)[C@@H](O)[C@@H](O)[C@H]3O)ccc12	·	·	-13%[9.04 µM]	6%[9.04 µM]	·
CC(Sc1ncccn1)C(=O)NC1(C#N)CCCCC1 (centres undefined)	-5	13%	3%	10%	6%
Cc1cc2c(cc1C)-n1nnnc1C(N1CCCNCC1)C(=O)N2 (centres undefined)	21	-4%	-17%	?	8%
COc1cnc(-c2ccccn2)[nH]c1=O	-2	20%	2%	23%	3%
COc1cc(C(=O)NC(C)c2cccc3ccccc23)cc(OC)c1OC (centres undefined)	-57*	0%	21µM*	?	-3%
SMILES	IL1B secr inh	HT1080 IDH1KD tx	DT40 TDP1 no CPT	DT40 TDP1 CPT	HT1080NT lethal
Cc1ccc(C)c(N2CN(CCC3=CCCCC3)CNC2=S)c1	?	4%	21µM*	?	27%
CC(=O)c1sc(Nc2cccc(C)c2)nc1C	17	-9%	4%	-5%	-10%
O=C(Nc1nc2ccccc2[nH]1)c1ccc(F)cc1	-15	?	?	-29%	0%[9.24 µM]
COc1ccc(C(=O)N2CCC3(CC2)CN(c2ccc(-c4ccccc4)cc2)C3)cc1	·	·	?	27%	·
Cn1c(SSc2ccc(-c3cccnc3)n2C)ccc1-c1cccnc1	-98*	12µM*	?	?	10µM*
COc1ccccc1CCn1cnc(Cc2ccccc2)c1C(C)C	-52*	?	7.3µM*	7.3µM*	?
O=C1N[C@@H](Cc2c[nH]c3ccccc23)COC(=O)[C@@H](Cc2ccc(F)cc2)CC/C=C/C[C@@H]1CC(=O)N(CCO)Cc1ccccc1	-60*	?	26µM*	?	-20%
COc1ccc(C(=O)Nc2ccccc2C(=O)N/N=C/c2ccccn2)cc1OC	·	?	6.5µM*	4.6µM*	?
NC(=O)C1CCN(c2ncc(C(F)(F)F)cc2Cl)CC1	0	14%	-8%	-6%	19%
Cc1ccc2ccc3cc(C(=O)Nc4ccc(C)c(F)c4)nc3c2[nH]1	·	·	16µM*	?	·
Cc1ccc2[nH]c(=O)c(CN(CCc3ccccc3)Cc3nnnn3CC3CCCO3)cc2c1 (centres undefined)	-23	-5%	?	?	-4%
COc1cccc(-c2csc(NC3OC(=O)c4c3ccc(OC)c4OC)n2)c1 (centres undefined)	-93*	?	?	?	?
Cc1ccc(-n2nnnc2SCC(=O)Nc2ccccc2N2CCCCC2)cc1C	-8	-13%	18µM*	?	-9%
Cc1cc(NC(=O)COc2ccccc2)ccc1Cl	-13	8%	-14%	-8%	-1%
CCCCCC(=O)Nc1ccccc1N1CCN(c2ccccc2)CC1	-88*	4%	?	?	-23%
C=C(C)Cn1c(N(CCO)Cc2ccccc2)nc2c1c(=O)[nH]c(=O)n2C	0	11%	-17%	-27%	-1%
COC(=O)c1c(-c2ccccc2)csc1NC(=O)c1ccco1	-16	15%	-18%	3%	0%
Cc1ccc(S(=O)(=O)N2CCC(NC(=O)c3cccc(C)c3)CC2)cc1	?	7%	-17%	1%	15%
CCCCN1C(=O)C(CC(=O)NCCCN(C)C)CC(C(=O)N2CCCCCC2)=C1C (centres undefined)	1	0%	-8%	-12%	22%

Compound activity (PubChem BioAssay)
